# Reference: the supplement of paper PMC10849652
# About 7,900 targets were measured; listed, in parts, are those with a hit and a random draw of the rest. About 0.6% of all pairs of compound and target were hits.
# Compound: Nc1ccccc1NC(=O)c1ccc(CNC(=O)OCc2cccnc2)cc1 [entinostat]
# Assay: log2 fold change, soluble protein after heating vs DMSO (PISA); higher = thermal stabilisation; K562 cells, 10 uM, 30 min; active = over 0.2 and 3.5 SD of the protein, either way, in both replicates (recomputed)
# Outline: (§1)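 Aliquots of K562 cells (2×10^6 cells/mL) treated with 10 μM compound for 30 min were heated for 3 min over 48°C-58°C. After pooling and extraction in PBS with 0.5% NP-40 at 4°C, soluble protein from a 21,000xg, 90 min spin was quantified by TMTpro 16plex LC-MS/MS with channel sums equalised. Thermal stability is expressed against control samples, from duplicates, as a log2 fold change.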
# UniProt O00244, sequence (O00244 whole entry, looked up): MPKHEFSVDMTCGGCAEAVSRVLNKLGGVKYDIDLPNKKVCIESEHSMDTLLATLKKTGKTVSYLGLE
# UniProt Q15059, sequence (Q15059 whole entry, looked up): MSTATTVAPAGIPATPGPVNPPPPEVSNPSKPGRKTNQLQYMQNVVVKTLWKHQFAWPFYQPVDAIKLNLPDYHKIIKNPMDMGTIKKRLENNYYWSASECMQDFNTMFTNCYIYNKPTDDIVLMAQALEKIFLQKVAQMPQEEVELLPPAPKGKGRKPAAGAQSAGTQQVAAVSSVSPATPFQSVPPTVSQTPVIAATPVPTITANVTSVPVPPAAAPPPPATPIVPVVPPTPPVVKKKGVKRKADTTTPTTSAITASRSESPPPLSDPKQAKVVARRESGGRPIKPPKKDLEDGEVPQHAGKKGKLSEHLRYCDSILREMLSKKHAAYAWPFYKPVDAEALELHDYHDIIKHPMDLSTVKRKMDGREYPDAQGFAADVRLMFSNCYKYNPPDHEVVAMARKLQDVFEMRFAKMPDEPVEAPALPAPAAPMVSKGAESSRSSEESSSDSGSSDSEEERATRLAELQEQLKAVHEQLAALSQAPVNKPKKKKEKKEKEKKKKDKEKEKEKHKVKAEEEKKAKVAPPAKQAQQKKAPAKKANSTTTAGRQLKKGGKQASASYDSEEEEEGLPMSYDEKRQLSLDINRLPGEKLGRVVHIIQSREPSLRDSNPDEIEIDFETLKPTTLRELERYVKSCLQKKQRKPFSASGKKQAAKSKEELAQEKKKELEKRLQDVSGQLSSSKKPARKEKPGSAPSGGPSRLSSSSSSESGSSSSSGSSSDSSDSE
# UniProt Q9UKU0, sequence (Q9UKU0 whole entry, looked up): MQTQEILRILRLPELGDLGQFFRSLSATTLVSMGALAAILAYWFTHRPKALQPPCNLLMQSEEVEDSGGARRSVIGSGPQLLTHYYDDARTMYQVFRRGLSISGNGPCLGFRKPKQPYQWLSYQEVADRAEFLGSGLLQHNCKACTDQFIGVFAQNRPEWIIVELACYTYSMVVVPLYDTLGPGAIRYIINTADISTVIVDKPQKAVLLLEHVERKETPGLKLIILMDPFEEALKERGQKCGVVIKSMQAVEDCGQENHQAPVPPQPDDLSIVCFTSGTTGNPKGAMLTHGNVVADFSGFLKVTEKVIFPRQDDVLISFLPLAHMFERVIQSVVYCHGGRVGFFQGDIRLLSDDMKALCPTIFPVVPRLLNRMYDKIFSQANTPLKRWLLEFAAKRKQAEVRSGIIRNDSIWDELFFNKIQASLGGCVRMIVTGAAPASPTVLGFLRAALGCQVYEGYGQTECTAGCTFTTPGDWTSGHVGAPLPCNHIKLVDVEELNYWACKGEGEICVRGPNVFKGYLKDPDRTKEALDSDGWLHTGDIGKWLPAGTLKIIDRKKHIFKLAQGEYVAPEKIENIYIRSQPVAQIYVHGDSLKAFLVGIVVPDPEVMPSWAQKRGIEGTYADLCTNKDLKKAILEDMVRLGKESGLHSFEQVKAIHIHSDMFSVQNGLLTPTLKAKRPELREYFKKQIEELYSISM
# UniProt P53367, sequence (P53367 whole entry, looked up): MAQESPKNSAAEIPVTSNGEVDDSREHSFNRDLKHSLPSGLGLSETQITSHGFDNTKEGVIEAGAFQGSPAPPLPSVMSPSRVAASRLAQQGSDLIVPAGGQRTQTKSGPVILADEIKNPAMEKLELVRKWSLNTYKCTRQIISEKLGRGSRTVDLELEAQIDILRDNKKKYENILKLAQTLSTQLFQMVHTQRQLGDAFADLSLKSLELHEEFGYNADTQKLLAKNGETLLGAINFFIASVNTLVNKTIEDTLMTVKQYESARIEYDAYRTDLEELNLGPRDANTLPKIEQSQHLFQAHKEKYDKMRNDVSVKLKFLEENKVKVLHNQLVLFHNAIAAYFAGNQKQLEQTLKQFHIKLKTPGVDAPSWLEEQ
# UniProt O00170, sequence (O00170 whole entry, looked up): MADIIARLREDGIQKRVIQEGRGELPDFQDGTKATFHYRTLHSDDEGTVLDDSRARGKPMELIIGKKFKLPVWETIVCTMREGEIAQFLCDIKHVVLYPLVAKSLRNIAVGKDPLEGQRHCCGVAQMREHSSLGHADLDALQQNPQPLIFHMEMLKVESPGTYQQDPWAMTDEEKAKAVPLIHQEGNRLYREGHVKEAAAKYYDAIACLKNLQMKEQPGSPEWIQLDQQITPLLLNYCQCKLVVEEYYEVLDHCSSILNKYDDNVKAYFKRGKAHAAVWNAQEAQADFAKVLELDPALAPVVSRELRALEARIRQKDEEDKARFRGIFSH
# UniProt P18846, sequence (P18846 whole entry, looked up): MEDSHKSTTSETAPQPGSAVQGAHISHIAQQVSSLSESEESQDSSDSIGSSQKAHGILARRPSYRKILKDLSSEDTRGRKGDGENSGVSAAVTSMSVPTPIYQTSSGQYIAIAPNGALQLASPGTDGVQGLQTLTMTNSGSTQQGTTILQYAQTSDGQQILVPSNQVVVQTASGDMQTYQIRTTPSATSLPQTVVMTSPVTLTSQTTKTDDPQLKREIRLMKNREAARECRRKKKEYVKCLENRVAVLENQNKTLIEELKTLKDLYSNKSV
# UniProt Q9NWX5, sequence (Q9NWX5 whole entry, looked up): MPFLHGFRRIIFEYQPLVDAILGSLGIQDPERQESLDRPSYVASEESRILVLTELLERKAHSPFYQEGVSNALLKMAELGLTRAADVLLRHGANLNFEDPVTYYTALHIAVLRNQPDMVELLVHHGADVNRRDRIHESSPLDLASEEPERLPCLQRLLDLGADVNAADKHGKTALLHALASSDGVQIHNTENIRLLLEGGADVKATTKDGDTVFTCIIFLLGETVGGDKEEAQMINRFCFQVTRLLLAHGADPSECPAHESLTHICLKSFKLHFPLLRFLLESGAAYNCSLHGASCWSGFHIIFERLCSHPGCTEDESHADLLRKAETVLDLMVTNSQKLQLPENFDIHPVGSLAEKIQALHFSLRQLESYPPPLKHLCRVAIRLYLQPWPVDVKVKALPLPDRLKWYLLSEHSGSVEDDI
# UniProt P24666, sequence (P24666 whole entry, looked up): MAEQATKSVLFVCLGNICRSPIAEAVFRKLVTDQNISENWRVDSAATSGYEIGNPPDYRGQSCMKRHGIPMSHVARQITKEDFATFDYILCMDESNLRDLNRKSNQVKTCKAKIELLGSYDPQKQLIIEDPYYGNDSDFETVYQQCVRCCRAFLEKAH
# UniProt P36405, sequence (P36405 whole entry, looked up): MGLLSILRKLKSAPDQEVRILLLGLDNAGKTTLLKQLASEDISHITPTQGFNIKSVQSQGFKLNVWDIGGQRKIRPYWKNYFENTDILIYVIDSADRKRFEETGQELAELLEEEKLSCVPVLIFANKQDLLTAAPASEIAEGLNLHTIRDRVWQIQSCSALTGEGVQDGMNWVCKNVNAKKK
# UniProt Q96CW1, sequence (Q96CW1 whole entry, looked up): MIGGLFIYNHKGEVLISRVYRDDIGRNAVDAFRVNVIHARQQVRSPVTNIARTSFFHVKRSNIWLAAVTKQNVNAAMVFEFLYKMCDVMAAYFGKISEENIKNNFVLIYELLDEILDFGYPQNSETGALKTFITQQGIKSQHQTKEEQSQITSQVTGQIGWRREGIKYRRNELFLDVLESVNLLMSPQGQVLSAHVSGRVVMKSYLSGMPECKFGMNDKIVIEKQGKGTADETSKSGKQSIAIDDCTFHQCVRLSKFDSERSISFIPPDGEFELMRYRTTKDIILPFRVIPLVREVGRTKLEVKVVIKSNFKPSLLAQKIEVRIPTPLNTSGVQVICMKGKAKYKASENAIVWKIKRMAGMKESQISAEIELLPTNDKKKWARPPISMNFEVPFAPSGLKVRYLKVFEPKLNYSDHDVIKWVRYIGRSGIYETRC
# UniProt Q8N6T3, sequence (Q8N6T3 whole entry, looked up): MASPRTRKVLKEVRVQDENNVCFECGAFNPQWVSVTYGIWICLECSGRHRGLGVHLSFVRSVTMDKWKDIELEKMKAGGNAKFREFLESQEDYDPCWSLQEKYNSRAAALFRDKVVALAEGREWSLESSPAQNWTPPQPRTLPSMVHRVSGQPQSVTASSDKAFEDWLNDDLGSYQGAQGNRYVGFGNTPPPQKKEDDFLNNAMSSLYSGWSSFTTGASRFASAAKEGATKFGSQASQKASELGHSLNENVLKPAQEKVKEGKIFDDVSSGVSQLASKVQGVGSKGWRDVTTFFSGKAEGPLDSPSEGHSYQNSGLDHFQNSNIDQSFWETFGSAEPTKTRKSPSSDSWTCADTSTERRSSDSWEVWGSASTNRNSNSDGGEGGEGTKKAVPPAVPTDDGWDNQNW
# UniProt P54922, sequence (P54922 whole entry, looked up): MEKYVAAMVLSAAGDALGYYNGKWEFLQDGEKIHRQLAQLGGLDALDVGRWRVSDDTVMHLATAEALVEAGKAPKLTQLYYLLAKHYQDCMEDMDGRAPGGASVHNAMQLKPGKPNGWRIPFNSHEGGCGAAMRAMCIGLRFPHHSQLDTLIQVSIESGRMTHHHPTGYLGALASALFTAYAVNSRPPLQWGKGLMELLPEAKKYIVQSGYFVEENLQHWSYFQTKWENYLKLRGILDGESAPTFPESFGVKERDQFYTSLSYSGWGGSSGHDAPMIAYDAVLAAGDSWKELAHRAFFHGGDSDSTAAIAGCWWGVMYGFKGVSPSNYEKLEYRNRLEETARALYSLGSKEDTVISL
# UniProt Q8N5I2, sequence (Q8N5I2 whole entry, looked up): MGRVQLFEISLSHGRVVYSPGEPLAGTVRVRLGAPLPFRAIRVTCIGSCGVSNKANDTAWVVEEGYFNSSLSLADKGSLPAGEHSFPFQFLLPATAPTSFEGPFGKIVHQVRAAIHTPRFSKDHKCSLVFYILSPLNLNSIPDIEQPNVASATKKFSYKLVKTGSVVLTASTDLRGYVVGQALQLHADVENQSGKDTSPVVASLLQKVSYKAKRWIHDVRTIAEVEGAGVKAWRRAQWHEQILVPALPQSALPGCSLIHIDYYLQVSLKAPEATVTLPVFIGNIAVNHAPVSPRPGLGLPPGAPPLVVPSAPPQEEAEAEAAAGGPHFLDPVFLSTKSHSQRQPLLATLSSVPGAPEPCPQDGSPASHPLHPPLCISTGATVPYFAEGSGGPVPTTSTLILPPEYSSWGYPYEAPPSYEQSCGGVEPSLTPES
row,Target,log2 fold change
1,ARL3 (UniProt P36405),-0.024 (inactive)
2,ABCA4 (UniProt P78363),0.002 (inactive)
3,AFDN isoform 5 (UniProt P55196),0.008 (inactive)
4,AP2M1 (UniProt Q96CW1),-0.007 (inactive)
5,ASB6 (UniProt Q9NWX5),-0.12 (inactive)
6,ATOX1 (UniProt O00244),0.081 (inactive)
7,ADPRH (UniProt P54922),-0.034 (inactive)
8,ADAMTS5 (UniProt Q9UNA0),-0.08 (inactive)
9,AASDH (UniProt Q4L235),0.007 (inactive)
10,ATP7B (UniProt P35670),-0.003 (inactive)
11,ATRN (UniProt O75882),-0.016 (inactive)
12,BRD3 (UniProt Q15059),-0.123 (inactive)
13,ACP1 (UniProt P24666),0.093 (inactive)
14,BRIP1 (UniProt Q9BX63),0.001 (inactive)
15,ARRDC1 (UniProt Q8N5I2),0.075 (inactive)
16,ACTBL2 (UniProt Q562R1),0.103 (inactive)

row,Target,log2 fold change
1,ADAM15 (UniProt Q13444),0.085 (inactive)
2,AIP (UniProt O00170),0.084 (inactive)
3,ATF1 (UniProt P18846),0.066 (inactive)
4,ARFIP1 isoform 2 (UniProt P53367),0.012 (inactive)
5,ACSL6 isoform 1 (UniProt Q9UKU0),-0.056 (inactive)
6,ARGLU1 (UniProt Q9NWB6),-0.071 (inactive)
7,BCLAF1 (UniProt Q9NYF8),0.047 (inactive)
8,B4GALNT1 (UniProt Q00973),0.02 (inactive)
9,ARFGAP1 (UniProt Q8N6T3),0.041 (inactive)
10,ANK2 (UniProt Q01484),0.001 (inactive)
11,ACTR1B (UniProt P42025),-0.034 (inactive)
12,AMD1 (UniProt P17707),-0.038 (inactive)
13,APOH (UniProt P02749),0.06 (inactive)
14,APH1A (UniProt Q96BI3),0.014 (inactive)
15,AUP1 (UniProt Q9Y679),0.061 (inactive)

# Compound: O=C(CCCCCCC(=O)Nc1ccccc1)NO [vorinostat]
# Assay: as above
# Outline: as §1
row,Target,log2 fold change
1,BSCL2 isoform 4 (UniProt Q96G97),0.074 (inactive)
2,ARL3 (UniProt P36405),-0.013 (inactive)
3,ABCA4 (UniProt P78363),0.124 (inactive)
4,ALG14 (UniProt Q96F25),0.29 (inactive)
5,AFDN isoform 5 (UniProt P55196),0.019 (inactive)
6,AP2M1 (UniProt Q96CW1),0.06 (inactive)
7,ASB6 (UniProt Q9NWX5),-0.075 (inactive)
8,ATOX1 (UniProt O00244),-0.018 (inactive)
9,ADPRH (UniProt P54922),-0.039 (inactive)
10,ADAMTS5 (UniProt Q9UNA0),0.056 (inactive)
11,AASDH (UniProt Q4L235),0.051 (inactive)
12,ATP7B (UniProt P35670),0.035 (inactive)
13,ATRN (UniProt O75882),-0.006 (inactive)
14,BRD3 (UniProt Q15059),-0.663 (active)
15,ACP1 (UniProt P24666),0.01 (inactive)
16,BRIP1 (UniProt Q9BX63),-0.025 (inactive)

row,Target,log2 fold change
1,ATXN3 isoform 1 (UniProt P54252),-0.003 (inactive)
2,ARRDC1 (UniProt Q8N5I2),-0.086 (inactive)
3,ACTBL2 (UniProt Q562R1),0.024 (inactive)
4,ADAM15 (UniProt Q13444),0.092 (inactive)
5,AIP (UniProt O00170),0.076 (inactive)
6,ARHGAP25 isoform 4 (UniProt P42331),-0.099 (inactive)
7,ABHD11 (UniProt Q8NFV4),-0.042 (inactive)
8,ATF1 (UniProt P18846),-0.102 (inactive)
9,ARFIP1 isoform 2 (UniProt P53367),0.331 (inactive)
10,ACSL6 isoform 1 (UniProt Q9UKU0),0.048 (inactive)
11,ARGLU1 (UniProt Q9NWB6),-0.061 (inactive)
12,BCLAF1 (UniProt Q9NYF8),0.109 (inactive)
13,B4GALNT1 (UniProt Q00973),0.003 (inactive)
14,ARFGAP1 (UniProt Q8N6T3),0.006 (inactive)
15,ANK2 (UniProt Q01484),0.134 (inactive)
16,ACTR1B (UniProt P42025),0.459 (active)
